Measurements as given in PubChem BioAssay (NCATS).
Unmarked numbers belong to inactive results.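 Rule for the calls: active = calcium activation more than 3 SD above the typical response in the agonist read; inactive = the rest.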

These compounds were tested against Thyrotropin-releasing hormone receptor (Homo sapiens) (UniProt P34981) (assay: qHTS for Small Molecule Agonists and Allosteric Enhancers of Human TRH Receptor: Validation Screen for Agonists (AID 493127;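 note: intracellular calcium rise by fluo-8 fluorescence before TRH EC20 addition; 0% is about no effect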)). Settings: TRH receptor agonist cell assay; at 2 µM; stronger effect = higher value.
Chain of Thyrotropin-releasing hormone receptor (Homo sapiens) (P34981 whole entry, looked up): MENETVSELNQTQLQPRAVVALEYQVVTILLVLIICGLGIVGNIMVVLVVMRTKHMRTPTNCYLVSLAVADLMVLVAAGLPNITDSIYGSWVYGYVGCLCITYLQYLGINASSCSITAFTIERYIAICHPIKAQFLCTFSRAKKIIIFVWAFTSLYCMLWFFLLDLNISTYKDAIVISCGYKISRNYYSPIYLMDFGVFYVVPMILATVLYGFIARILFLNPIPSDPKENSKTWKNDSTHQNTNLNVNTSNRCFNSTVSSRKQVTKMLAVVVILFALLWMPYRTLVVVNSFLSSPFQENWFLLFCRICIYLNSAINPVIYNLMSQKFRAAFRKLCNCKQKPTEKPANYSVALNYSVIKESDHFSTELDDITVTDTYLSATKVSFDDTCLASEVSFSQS
Description: NIH Chemical Genomics Center [NCGC]
NIH Molecular Libraries Probe Centers Network [MLPCN]
Assay Submitter (PI): Marvin Gershengorn
This project aims to identify small drug-like molecules that activate (agonists) the thyrotropin releasing hormone (TRH) receptor (TRHR) or enhance its TRH-stimulated activity (allosteric enhancers). TRHR, a drug-accessible cell surface receptor expressed in specific brain regions, and its ligand TRH have been implicated in several central nervous system disorders, including depression and anxiety. Small molecule TRHR agonists or allosteric enhancers that are metabolically stable and able to cross the blood-brain barrier might serve as probes to elucidate the roles of brain TRH receptors in animal models, and might be valuable as lead compounds for the development of drugs to treat patients with central nervous system disorders.
Upon TRHR-Gq activation in TRHR cells, intracellular calcium is released from stores in the endoplasmic reticulum. […] This validation screen measures compound-induced activation of calcium release.
For the HTS assay freshly prepared cells are plated at a density of 2000/well in 3 ul of complete DMEM medium containing 10% serum in 1536-well plates and cultured over night at 37 C in a humidified incubator with 5% CO2. The next day, 2 ul of a no wash calcium dye (ABD Bioquest) was added to the cells and plates were incubated at room temperature for 1 hour. For the assay, assay plates were loaded into the FDSS kinetic plate reader. A 10 cycle (1 second/cycle) baseline measurement is taken and then the FDSS online 1536 pintool delivers 23 nl of compound library (as well as TRH controls) to the plate. The plate is measured for kinetically at 1 cycle/sec for 180 seconds and is considered to be the agonist portion of the assay (eg, compounds which activate a positive calcium response during this portion are flagged as potential agonists). Following the 180 second read, 1 ul of either an EC20 (positive modulation assay) is delivered by an onboard pipette head. Measurements are taken kinetically for an additional 180 seconds.
TRHR FDSS Screening Protocol
1. Reagent, 3 uL 2000 cells/well 1536 TC treated Black plate in media containing 10% FCS
2. Time, 18 hours, 33.5C 5% CO2 (cells grown at 37C)
3. Reagent, 2 uL ABD fluo-8 Ca dye
4. Time, 30 min-1.5hrs hours, Room temp (6 plates/batch)
5. Detector, EX 480/EM 530C, FDSS 10 cycles baseline (1sec/cycle)
6. Compound, 23 nL of stock solution from library
7. Detector, EX 480/EM 530C, FDSS 230 cycles (1sec/cycle) Agonist mode
8. Compound, 1 ul EC20 of TRH made up in HEPES HBSS, 10 nM final
9. Detector, EX 480/EM 530C, FDSS 100 cycles (1sec/cycle) Potentiator mode

SMILES | activation [%]
O=C1NC(c2cccc([N+](=O)[O-])c2)=CCN1c1ccccc1O | 1.25
CC(C)N(CCC(=O)c1ccc2ccccc2c1)Cc1ccccc1 | 3.12
C[C@]12CCC(=O)C=C1CC[C@@H]1[C@@H]2[C@@H](O)C[C@@]2(C)[C@H]1CC[C@]2(O)C(=O)COC(=O)CCC(=O)O | -0.0625
COc1cccc2c1[C@@H]1CN(CCCCn3c(=O)[nH]c4c(sc5ncc(-c6ccccc6)nc54)c3=O)C[C@@H]1CO2 | 0.5
Cn1cnc2c(NCc3ccccc3)nc(NCCO)nc21 | 0.188
CN(C)c1cc2c(Nc3ccc4c(cnn4Cc4ccccc4)c3)ncnc2cn1 | 2.12
Brc1ccc([C@H]2CN3CCSC3=N2)cc1 | -2.94
NC(N)=NCCCCN=C(N)N | 0.938
O=[N+]([O-])c1ccc(-c2nc(-c3ccc(F)cc3)c(-c3ccncc3)[nH]2)cc1 | 4.88
COc1ccccc1N1CCN(CCN2C(=O)CC3(CCCC3)CC2=O)CC1 | 2.31
